Screens as filed in PubChem.
TPT1 inh – blocks Candida albicans tRNA 2'-phosphotransferase; AID 1962; inhibition, % at 5 µM; 300,000 compounds, 0.81% hits; recombinant caTPT1, FP RNA substrate dephosphorylation;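 active means inhibition above the mean of all tested compounds plus 3 SD, set per screening campaign, cut at about 24% in these data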;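 further: plate controls were DMSO alone for no effect and ferristatin control at 100 nM for full effect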
Rpn11 inh – Rpn11 (human) deubiquitinase inhibition; O00487; human 26S proteasome, Ub4-pepOG fluorescence polarization; 20S core pre-blocked with epoxomicin; inhibition, % at 20 µM; 360,000 compounds, 0.59% hits;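 active means inhibition at 20 µM, scaled to each plate's controls, above about 33%, limit read from the data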
Target sequence (O00487 whole entry, looked up): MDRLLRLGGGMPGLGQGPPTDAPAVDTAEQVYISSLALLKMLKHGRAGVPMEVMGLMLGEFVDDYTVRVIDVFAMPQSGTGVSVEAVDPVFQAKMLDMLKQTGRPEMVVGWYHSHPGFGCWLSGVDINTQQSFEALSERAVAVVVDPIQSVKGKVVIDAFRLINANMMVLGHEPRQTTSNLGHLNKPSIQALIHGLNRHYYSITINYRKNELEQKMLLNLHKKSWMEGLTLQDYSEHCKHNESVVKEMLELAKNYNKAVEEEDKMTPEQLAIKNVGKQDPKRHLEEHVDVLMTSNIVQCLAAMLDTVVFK
HNF4A DNA FP – change in binding of human HNF4 alpha to DNA; HNF4a-FITC DNA binding, fluorescence polarization, 1 h; activity change, % at 10 µM; 360,000 compounds, 0.3% hits; AID 1224865; in the data active means activity change above about 30%, passing the limit was not always enough
Myeloid diff MLP – compounds promoting myeloid differentiation | calls only at 10 µM | ER-HoxA9 myeloid progenitors, lysozyme-GFP differentiation, flow cytometry | 360,000 compounds, 1% hits | AID 624256;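 active means normalized GFP-positive differentiation at or above the plate's own cutoff, the solvent-only control mean plus 3 SD; inconclusive means no clear call, values can overlap the other calls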;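 further: cells exposed to compound for four days before flow analysis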
An asterisk follows results filed as active; i = inactive; ? = inconclusive; · = no result given; + = active, no number. Shown are actives, neighbours in structure and some others; about 2.1% of the full set was active somewhere.

SMILES | TPT1 inh | Rpn11 inh | HNF4A DNA FP | Myeloid diff MLP
Fc1ccc(C(CNC(=S)NC2CCCCC2)N2CCOCC2)cc1 (configuration not stated) | 1 | 5 | -6 | i
Cc1ccc(S(=O)(=O)N(C)C)cc1NC(=O)COC(=O)CCC1CCCC1 | -1 | 0 | 1 | i
CC1CCc2sc(C(=O)NN=C3CCC(c4ccccc4)CC3)cc2C1 (configuration not stated) | -3 | 0 | 0 | +
CCC1=[N+](C)c2cccc3cccc(c23)N1C | -5 | -1 | -2 | +
Cc1cc(=O)oc(C)c1C(=O)Nc1ccc2nsnc2c1 | 3 | 2 | 1 | i
Cc1cc(C(C)(C)C)cc(C)c1C[n+]1ccc2ccccc2c1 | -5 | -3 | -2 | +
Cc1cccc2cc3c(N)c(C(=O)N4CCc5ccccc54)sc3nc12 | 2 | 38 | 24 | +
CCCc1c(NC(=O)Nc2ccc(F)cc2)cnn1-c1ccc(Cl)cc1 | 4 | -4 | 5 | +
Cc1csc(=Nc2ccc(S(=O)(=O)N3CCOCC3)cc2)n1Cc1ccco1 | 1 | 3 | -3 | i
O=C(COc1cc(Cl)c(Cl)cc1Cl)NCCN1CCOCC1 | -1 | 3 | -1 | +
N#C/C(=C(/O)COC(=O)CSc1ccc(Cl)cc1)c1nc2ccccc2[nH]1 | 8 | 31 | 0 | +
Cn1c(C(=O)NN)cc2cc(Oc3ccccc3)ccc21 | 0 | 1 | 0 | i
c1ccc(Oc2ccc(-n3cnnn3)cc2)cc1 | -2 | -9 | 57* | i
COc1cc(CNc2ccc3[nH]c(=O)[nH]c3c2)cc(Br)c1OCc1ccc(F)cc1 | · | -8 | 2 | +
Fc1ccc2nc(N3CCCC3)sc2c1 | -1 | 0 | 34* | i
CC(=O)c1csc(COc2ccccc2)n1 | -2 | 2 | 63* | i
COc1ccc(CCN2CC(C(=O)NCc3cc(C)on3)CCC2=O)cc1 (configuration not stated) | · | -5 | 3 | i
CCC(C)[C@H](NC(=O)NC1CCCc2ccccc21)C(=O)O (some centres not stated) | -1 | 3 | 1 | +
O=C1CSC(=S)N1N=Cc1c(O)ccc2ccccc12 | · | · | 93* | i
COCCn1c(=NC(=O)c2ccc(S(=O)(=O)N3CCCc4ccccc43)cc2)sc2cc(S(C)(=O)=O)ccc21 | -2 | 4 | 0 | +
Cc1ccc(C)c(Oc2cc(F)nc(N)n2)c1 | 0 | -7 | 1 | +
Cc1cc(C)c2c(c1)NC(C(=O)O)C1CC=CC21 (configuration not stated) | 17 | -20 | -40 | +
CN(C)CCCNC(=O)/C(=C/c1ccc(-c2ccc([N+](=O)[O-])cc2)o1)NC(=O)c1ccccc1 | 11 | 4 | 2 | +
CCCc1[nH]n(-c2ccc(F)cc2)c(=O)c1C=NCC1CCCO1 (configuration not stated) | 1 | -4 | -2 | i
CCc1ccccc1N(C(=O)c1snc(C(N)=O)c1N)C(C(=O)NCC1CCCO1)c1ccc(C)o1 (configuration not stated) | 1 | 2 | 1 | i
SMILES | TPT1 inh | Rpn11 inh | HNF4A DNA FP | Myeloid diff MLP
O=C(Nc1nccs1)c1cn(-c2ccccc2)nc1-c1ccncc1 | -3 | 17 | -4 | +
C[C@@H]1CCCCCCCCC(=O)OCCN(C(=O)OC(C)(C)C)[C@H](C)CCCCCCCCC(=O)OCCN(C(=O)OC(C)(C)C)[C@H](C)CCCCCCCCC(=O)OCCN(C(=O)OC(C)(C)C)[C@H](C)CCCCCCCCC(=O)OCCN1C(=O)OC(C)(C)C | · | 3 | 6 | i
COc1ccc(Cn2c(=O)oc3ccccc32)cc1OC | · | -2 | -4 | i
CC(C)CC(=O)NC(=S)Nc1ccc(N2CCOCC2)cc1 | 4 | -1 | 2 | +
COc1ccccc1-n1c(SCC(=O)Nc2ccc3c(c2)OCO3)nc2c(c1=O)SCC2 | -1 | 5 | -6 | i
COc1ccc(Cl)cc1NC(=O)C1CC(=O)N(C2CCCCC2)C1 (configuration not stated) | 0 | -3 | 1 | +
COC(=O)c1ccc2c(c1)C(C)(C)C(/C=C/c1ccccc1O)=[N+]2C | 19 | · | 37* | ·
Cc1cccc2sc(NC(=O)CCn3cccc3)nc12 | 1 | -3 | 3 | i
CCOc1cc(/C=C2\CN(C)C/C(=C\c3ccc(O)c(OCC)c3)C2=O)ccc1O | 5 | 1 | 1 | ?
CCOC(=O)c1c(-c2ccccc2)csc1NC(=O)c1cc(-c2ccccc2OC)on1 | 2 | 0 | -2 | i
Cc1cc(O)c(C(C)C)cc1N=Cc1ccccc1[N+](=O)[O-] | · | 1 | 0 | ?
COc1ccc(C(=O)NN=C2CCCC2)cc1 | 2 | -1 | -2 | +
COc1cc(C(=O)CCN2CCC(c3ccccc3)C2)cc(OC)c1OC (configuration not stated) | 2 | -1 | 1 | i
CC(C)N1CC(O)=C(c2nc3ccccc3[nH]2)C1=N | 2 | -3 | 1 | i
CN(CC(=O)Nc1cccnc1)S(=O)(=O)c1ccc(Br)cc1 | 4 | 0 | 5 | i
CC1CC1C(=O)N(C)CC(=O)Nc1ccccc1Br (configuration not stated) | · | -3 | -3 | i
O=[N+]([O-])c1cccc(Nc2c([N+](=O)[O-])ccc3nonc23)c1 | -1 | -6 | 0 | +
CCCCn1nc2cc(C(=O)NCC34CC5CC(CC(C5)C3)C4)ccc2c1OCC | -1 | 5 | -1 | +
CC(C)N(C(=O)[C@H]1C[C@H](CC(=O)NC(C)(C)C)C(=O)N2CCc3c([nH]c4cc(-c5ccco5)ccc34)[C@]12C)C(C)C | · | 7 | 1 | i
CCN(CC)c1nc2ccccc2nc1C(C#N)C(=O)NCCCOC (configuration not stated) | 13 | 6 | 7 | +
Cc1ccc(-n2cc3c(-c4cccc(Br)c4)nnc(C)c3n2)cc1 | 4 | · | 119 | +
Cc1ccccc1Cn1c(=N)n(CC(=O)c2ccc([N+](=O)[O-])cc2)c2ccccc21 | -2 | · | 43* | i
Cc1ccc(C(=O)NCCNC(=O)COc2ccccc2Cl)cn1 | -3 | -2 | 1 | i
O=C(NCc1ccc2c(c1)OCO2)c1nnc(Cc2ccc(Cl)cc2)o1 | 0 | 2 | -1 | i
N#CCCN/N=C(/Cc1nc2ccccc2[nH]1)c1cccc(Cl)c1 | 24 | 21 | 14 | +
Cc1ccc(S(=O)(=O)N(CC(=O)NCCC2=CCCCC2)Cc2ccccc2)cc1 | 0 | 3 | -3 | +
COc1ccc(/C=C2\C(=O)NCC(=O)N2C)cc1 | 0 | -10 | 5 | +
COc1ccc(CN(C)C2c3ccccc3-c3ccccc32)cc1 | 7 | 1 | 0 | i
C=CCNC(=O)CSCc1ccc(Br)cc1 | -3 | -1 | 1 | +
CC1=C(C(=O)N2CCOCC2)C(c2ccc(C)cc2)NC(=S)N1 (configuration not stated) | -2 | -14 | 3 | i
